Results from PubChem BioAssay.
Active and inactive are the calls of the source.

Assays:
[1] = system: PRMT1 (protein arginine N-methyltransferase 1); assay: PRMT1 binders on small-molecule microarrays, primary screen, biochemical, small-molecule microarray, 635 nm fluorescence (AID 1088); details: small-molecule microarray binding, higher = more signal;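 note: binding of Prmt1 protein to compounds spotted on small-molecule microarray slides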
[2] = yeast growth modulation, basal conditions, primary screen, YJM789 clinical isolate, OD600, 24 h (AID 1089);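 note: growth of clinical yeast isolate S. cerevisiae YJM 789 seeded 1000 cells per well; test concentration not given here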; details: S. cerevisiae YJM789 growth, higher = more signal, called active from +8 up or from −8 down
[3] = fission yeast growth modulation, primary screen, strain 972, OD600, 24 h, no modulator (AID 1090);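 note: basal condition with compound alone and no growth modifier present; test concentration not given here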; details: S. pombe 972 growth, higher = more signal, called active from +8 up or from −8 down
[4] = S. cerevisiae growth modulation with rapamycin, primary screen, strain BY4716, OD600, 96 h (AID 1091); details: higher = more signal, called active from +8 up or from −8 down; note: test concentration not given here
[5] = molecular target: Torsin-1A-interacting protein 2 (Homo sapiens) (UniProt Q8NFQ8); assay: LULL1 binders on small-molecule microarray, primary screen, cell lysate, human LULL1 lysate, 635/667 nm fluorescence (AID 1092); details: hLULL1 lysate binding, 635 nm fluorescence, higher = more signal;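 note: probe is lysate of COS7 cells overexpressing human LULL1; score merges per-feature 667 nm fluorescence with signal-to-noise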
[6] = E. coli growth modulation, two-sided OD650, primary screen, E. coli filamentation project, strain DRC41, 24 h (AID 1093); details: OD650, 24 h, higher = more signal, called active from +8 up or from −8 down;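 note: MC1000 strain lacking acrAB efflux and sulA so SOS filamentation is blocked; test concentration not given here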
[7] = small-molecule microarray binders of probe aLefty2, primary screen, biochemical, biotinylated probe, 635/667 nm fluorescence (AID 1094); details: higher = more signal;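 note: score merges spot fluorescence near 667 nm with spot signal-to-noise ratio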
[8] = system: Noggin (protein binding on small-molecule microarray); assay: Noggin binders on small-molecule microarray, primary screen, biochemical, 635/667 nm fluorescence (AID 1095); details: 635 nm fluorescence, higher = more signal;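 note: score merges 667 nm feature fluorescence with signal to noise over triplicate slides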
[9] = molecular target: Neurogenic locus notch homolog protein 3 (Homo sapiens) (UniProt Q9UM47); assay: NOTCH3 binders on small-molecule microarray, primary screen, biochemical, 635/667 nm fluorescence (AID 1096); details: NOTCH3 binding, 635 nm fluorescence, higher = more signal
[10] = small-molecule microarray binders of probe aEGFR, primary screen, biochemical, biotinylated probe, 635/667 nm fluorescence (AID 1097); details: higher = more signal;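 note: probe is a biotinylated anti-EGFR antibody binding compounds printed on slides; score combines fluorescence near 667 nm and signal to noise of each spot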
[11] = system: Plasmodium falciparum Sir2 (PF13_0152, Sir2A); assay: pfSir2 binders on small-molecule microarrays, primary screen, biochemical, small-molecule microarray, 635 nm fluorescence (AID 1098); details: small-molecule microarray binding, fluorescence 635 nm; higher = more signal;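 note: score merges spot fluorescence intensity with its signal-to-noise ratio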
[12] = small-molecule microarray binders of probe aDKK1, primary screen, biochemical, biotinylated probe, 635/667 nm fluorescence (AID 1099); details: higher = more signal;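 note: score merges 667nm spot fluorescence with signal to noise across triplicate slides; reference of the scale not given here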
[13] = small-molecule microarray binders of probe aCHRDL2, primary screen, biochemical, biotinylated probe, 635/667 nm fluorescence (AID 1100); details: higher = more signal
[14] = splicing luciferase reporter signal modulators, primary screen, spliceosome inhibition project, cell-based, HEK293, splice +/- reporter (AID 1101); details: luminescence, 24 h, higher = more signal, called active from +8 up or from −8 down;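 note: HEK293 cells carrying a splicing-competent luciferase reporter gene; test concentration not given here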
[15] = molecular target: Fibroblast growth factor 10 (Homo sapiens) (UniProt O15520); assay: FGF10 binders on small-molecule microarrays, primary screen, biochemical, small-molecule microarray, 635 nm fluorescence (AID 1102); details: FGF10 binding, fluorescence 635 nm, higher = more signal
[16] = system: glycogen synthase kinase-3 (GSK3A per assay name; protocol says GSK3B); assay: GSK3 binders on small-molecule microarrays, primary screen, biochemical, small-molecule microarray, 635 nm fluorescence, GSK3A (AID 1103); details: small-molecule microarray binding, fluorescence 635 nm; higher = more signal; note: the record names both GSK3A and GSK3B
[17] = molecular target: Epidermal growth factor receptor (Homo sapiens) (UniProt P00533); assay: EGFR binders on small-molecule microarrays, primary screen, biochemical, small-molecule microarray, 635 nm fluorescence (AID 1104); details: EGFR binding, higher = more signal;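 note: score merges 667 nm emission intensity with spot signal to noise over triplicate slides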
[18] = molecular target: Follistatin-related protein 3 (Homo sapiens) (UniProt O95633); assay: FSTL3 binders on small-molecule microarrays, primary screen, biochemical, small-molecule microarray, 635 nm fluorescence (AID 1105); details: FSTL3 binding, higher = more signal;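 note: score merges emission near 667 nm and signal to noise per printed spot across three slides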
[19] = molecular target: Dickkopf-related protein 1 (Homo sapiens) (UniProt O94907); assay: DKK1 binders on small-molecule microarrays, primary screen, biochemical, small-molecule microarray, 635 nm fluorescence scan (AID 1106); details: DKK1 binding, higher = more signal;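 note: score merges emission near 667 nm with signal to noise over three replicate slides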
[20] = system: Inhibin beta A chain (activin A); assay: INHBA (activin A) binders on microarrays, primary screen, biochemical, small-molecule microarray, 635 nm fluorescence scan (AID 1107); details: small-molecule microarray binding, higher = more signal;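 note: mouse activin A protein probed at 4.33 µg/mL on printed slides; score merges bound-protein fluorescence near 667 nm with spot signal-to-noise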

Follistatin-related protein 3 (Homo sapiens), sequence (O95633 whole entry, looked up): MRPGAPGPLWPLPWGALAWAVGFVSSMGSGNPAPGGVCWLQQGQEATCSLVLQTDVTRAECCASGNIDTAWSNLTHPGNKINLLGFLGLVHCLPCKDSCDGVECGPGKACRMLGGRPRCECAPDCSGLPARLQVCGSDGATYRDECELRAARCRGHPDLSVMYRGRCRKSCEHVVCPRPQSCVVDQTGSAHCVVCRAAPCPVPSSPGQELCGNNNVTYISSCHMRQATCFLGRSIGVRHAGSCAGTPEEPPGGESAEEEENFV
Neurogenic locus notch homolog protein 3 (Homo sapiens), sequence (Q9UM47 whole entry, looked up): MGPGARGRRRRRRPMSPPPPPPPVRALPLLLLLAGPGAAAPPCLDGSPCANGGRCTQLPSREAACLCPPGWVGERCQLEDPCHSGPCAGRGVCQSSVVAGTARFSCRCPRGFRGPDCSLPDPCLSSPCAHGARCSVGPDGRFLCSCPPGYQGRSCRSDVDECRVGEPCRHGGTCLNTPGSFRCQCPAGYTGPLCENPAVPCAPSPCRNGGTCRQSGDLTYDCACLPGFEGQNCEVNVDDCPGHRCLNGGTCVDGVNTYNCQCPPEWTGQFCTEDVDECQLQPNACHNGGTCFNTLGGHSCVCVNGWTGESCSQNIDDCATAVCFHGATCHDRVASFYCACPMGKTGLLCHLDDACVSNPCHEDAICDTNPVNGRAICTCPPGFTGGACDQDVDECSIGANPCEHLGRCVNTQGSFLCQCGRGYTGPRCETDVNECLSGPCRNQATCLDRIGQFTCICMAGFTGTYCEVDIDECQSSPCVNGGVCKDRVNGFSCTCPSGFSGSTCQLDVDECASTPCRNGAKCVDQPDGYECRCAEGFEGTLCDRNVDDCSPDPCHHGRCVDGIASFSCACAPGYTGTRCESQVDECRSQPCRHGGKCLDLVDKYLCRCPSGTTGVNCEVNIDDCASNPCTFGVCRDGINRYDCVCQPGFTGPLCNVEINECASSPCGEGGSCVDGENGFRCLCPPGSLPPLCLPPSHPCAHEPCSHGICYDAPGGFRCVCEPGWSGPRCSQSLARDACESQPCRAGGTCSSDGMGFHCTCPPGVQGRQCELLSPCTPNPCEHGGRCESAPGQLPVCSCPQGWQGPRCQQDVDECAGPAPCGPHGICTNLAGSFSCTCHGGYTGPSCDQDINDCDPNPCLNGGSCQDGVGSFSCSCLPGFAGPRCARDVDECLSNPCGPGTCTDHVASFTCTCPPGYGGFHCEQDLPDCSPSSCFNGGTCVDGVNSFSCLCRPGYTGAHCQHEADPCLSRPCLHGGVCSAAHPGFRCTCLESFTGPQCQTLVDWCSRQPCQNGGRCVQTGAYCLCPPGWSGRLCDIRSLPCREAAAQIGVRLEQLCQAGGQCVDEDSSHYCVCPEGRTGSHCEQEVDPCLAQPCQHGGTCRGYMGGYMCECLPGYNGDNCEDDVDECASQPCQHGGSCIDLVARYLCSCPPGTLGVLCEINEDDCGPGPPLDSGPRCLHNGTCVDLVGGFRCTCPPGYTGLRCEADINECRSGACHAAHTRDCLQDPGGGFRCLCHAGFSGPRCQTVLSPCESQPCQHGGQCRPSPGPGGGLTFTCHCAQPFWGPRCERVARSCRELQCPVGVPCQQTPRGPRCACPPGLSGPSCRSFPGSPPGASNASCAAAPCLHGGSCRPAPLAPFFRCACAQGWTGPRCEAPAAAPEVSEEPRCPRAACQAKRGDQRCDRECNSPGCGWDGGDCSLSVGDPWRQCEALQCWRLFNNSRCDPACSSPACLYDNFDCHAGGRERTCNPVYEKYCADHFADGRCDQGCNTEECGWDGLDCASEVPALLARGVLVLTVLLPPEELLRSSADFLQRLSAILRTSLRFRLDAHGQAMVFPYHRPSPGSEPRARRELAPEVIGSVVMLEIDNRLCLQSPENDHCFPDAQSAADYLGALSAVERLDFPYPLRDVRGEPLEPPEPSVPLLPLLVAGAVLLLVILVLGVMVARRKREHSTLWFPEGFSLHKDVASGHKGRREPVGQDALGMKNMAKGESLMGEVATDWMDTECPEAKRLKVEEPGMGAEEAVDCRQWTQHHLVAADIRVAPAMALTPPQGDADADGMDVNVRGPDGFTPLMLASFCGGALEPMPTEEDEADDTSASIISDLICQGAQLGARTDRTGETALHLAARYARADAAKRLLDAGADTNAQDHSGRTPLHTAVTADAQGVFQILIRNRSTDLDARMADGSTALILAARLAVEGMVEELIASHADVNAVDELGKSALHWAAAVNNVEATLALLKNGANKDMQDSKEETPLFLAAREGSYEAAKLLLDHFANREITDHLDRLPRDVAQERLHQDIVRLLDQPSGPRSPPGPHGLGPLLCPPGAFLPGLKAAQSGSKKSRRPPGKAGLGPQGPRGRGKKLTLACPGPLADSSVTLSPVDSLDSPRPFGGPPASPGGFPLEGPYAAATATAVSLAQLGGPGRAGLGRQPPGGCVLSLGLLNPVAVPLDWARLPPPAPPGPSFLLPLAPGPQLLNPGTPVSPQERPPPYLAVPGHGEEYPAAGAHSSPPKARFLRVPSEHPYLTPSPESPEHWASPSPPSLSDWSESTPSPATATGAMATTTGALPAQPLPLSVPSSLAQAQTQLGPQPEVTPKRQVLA
Epidermal growth factor receptor (Homo sapiens), sequence (P00533 whole entry, looked up): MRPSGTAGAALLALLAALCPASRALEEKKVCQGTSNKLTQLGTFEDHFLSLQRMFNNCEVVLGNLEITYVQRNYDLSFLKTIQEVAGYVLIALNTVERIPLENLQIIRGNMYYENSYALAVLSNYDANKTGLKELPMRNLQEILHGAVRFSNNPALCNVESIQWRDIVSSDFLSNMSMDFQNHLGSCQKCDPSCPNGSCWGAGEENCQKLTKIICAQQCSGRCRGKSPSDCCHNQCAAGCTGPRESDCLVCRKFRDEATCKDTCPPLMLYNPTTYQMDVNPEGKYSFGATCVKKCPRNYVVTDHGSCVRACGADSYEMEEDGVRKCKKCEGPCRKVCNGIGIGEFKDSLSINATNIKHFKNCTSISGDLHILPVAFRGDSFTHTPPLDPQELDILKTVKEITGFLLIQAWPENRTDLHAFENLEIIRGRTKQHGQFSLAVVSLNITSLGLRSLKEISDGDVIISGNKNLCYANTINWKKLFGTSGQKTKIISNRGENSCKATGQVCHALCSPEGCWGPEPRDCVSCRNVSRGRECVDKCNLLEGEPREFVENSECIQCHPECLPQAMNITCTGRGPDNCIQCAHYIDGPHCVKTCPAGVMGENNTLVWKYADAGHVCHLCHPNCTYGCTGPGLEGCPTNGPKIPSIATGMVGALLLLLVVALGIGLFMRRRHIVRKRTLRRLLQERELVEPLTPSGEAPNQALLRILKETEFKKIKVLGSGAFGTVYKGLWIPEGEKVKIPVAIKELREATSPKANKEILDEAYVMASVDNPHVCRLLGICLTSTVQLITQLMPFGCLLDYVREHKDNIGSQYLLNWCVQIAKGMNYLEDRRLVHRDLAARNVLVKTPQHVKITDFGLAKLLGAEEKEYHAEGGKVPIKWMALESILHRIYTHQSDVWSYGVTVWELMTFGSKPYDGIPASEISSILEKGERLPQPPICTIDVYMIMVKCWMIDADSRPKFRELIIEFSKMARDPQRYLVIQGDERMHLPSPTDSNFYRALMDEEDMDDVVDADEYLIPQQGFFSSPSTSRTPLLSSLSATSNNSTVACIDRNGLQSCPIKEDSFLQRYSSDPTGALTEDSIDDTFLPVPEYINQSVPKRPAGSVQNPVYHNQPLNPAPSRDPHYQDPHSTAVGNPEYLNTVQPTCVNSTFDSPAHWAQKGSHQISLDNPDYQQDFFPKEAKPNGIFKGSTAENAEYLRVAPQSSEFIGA
Fibroblast growth factor 10 (Homo sapiens), sequence (O15520 whole entry, looked up): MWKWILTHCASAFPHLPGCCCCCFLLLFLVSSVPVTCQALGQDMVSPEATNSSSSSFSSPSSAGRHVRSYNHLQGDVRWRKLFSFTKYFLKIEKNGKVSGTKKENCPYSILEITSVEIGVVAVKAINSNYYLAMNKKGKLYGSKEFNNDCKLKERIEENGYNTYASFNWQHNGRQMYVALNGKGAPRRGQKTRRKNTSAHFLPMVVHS
Torsin-1A-interacting protein 2 (Homo sapiens), sequence (Q8NFQ8 whole entry, looked up): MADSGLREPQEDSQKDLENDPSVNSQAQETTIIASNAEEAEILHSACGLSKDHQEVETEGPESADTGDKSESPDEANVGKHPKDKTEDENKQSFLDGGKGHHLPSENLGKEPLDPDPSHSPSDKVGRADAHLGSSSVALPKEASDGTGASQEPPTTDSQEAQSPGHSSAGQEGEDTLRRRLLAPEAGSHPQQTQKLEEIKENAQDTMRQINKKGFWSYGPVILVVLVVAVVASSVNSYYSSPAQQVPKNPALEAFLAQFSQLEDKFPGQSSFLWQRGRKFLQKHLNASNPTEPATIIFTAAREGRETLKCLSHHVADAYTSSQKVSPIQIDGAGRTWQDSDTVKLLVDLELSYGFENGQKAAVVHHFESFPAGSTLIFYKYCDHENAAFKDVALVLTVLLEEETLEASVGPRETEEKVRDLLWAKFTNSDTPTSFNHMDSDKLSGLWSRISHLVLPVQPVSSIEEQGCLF
Dickkopf-related protein 1 (Homo sapiens), sequence (O94907 whole entry, looked up): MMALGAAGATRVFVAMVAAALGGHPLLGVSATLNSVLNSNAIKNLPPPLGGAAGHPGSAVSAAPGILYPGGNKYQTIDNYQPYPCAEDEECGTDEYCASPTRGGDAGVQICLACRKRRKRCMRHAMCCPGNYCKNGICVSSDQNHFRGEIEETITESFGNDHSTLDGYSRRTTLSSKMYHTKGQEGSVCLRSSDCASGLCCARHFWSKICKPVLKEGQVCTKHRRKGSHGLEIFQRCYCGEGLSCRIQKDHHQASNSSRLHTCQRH

SMILES	composite z-score [1]	z-score [2]	z-score [3]	z-score [4]	composite z-score [5]	z-score [6]	composite z-score [7]	composite z-score [8]	composite z-score [9]	composite z-score [10]	composite z-score [11]	composite z-score [12]	composite z-score [13]	z-score [14]	composite z-score [15]	composite z-score [16]	composite z-score [17]	composite z-score [18]	composite z-score [19]	composite z-score [20]
COC(=O)[C@@]1(Cc2ccc(OC)cc2)[C@H]2c3cc(C(=O)N(C)C)[nH]c3C[C@H]2CN1C(=O)c1ccccc1	-0.614	0.0372 (inactive)	1.15 (inactive)	0.0745 (inactive)	0.982	0.0515 (inactive)	0.096	-0.337	0.201	-0.0594	1.03	0.416	0.564	0.569 (inactive)	1.12	-0.54	-0.144	-0.273	-0.465	0.0999
CCCNC(=O)[C@@]1(c2ccc([N+](=O)[O-])cc2)CC(=O)N(C(C)C)[C@@H]1c1ccc(CO)cc1	-0.854	-0.836 (inactive)	-1 (inactive)	-0.594 (inactive)	1.41	0.353 (inactive)	-0.268	-1.27	-0.124	-0.278	0.928	-0.0525	0.985	-0.27 (inactive)	-0.853	-0.664	-1.52	-0.546	-0.695	-0.251
CCOC(=O)C[C@H]1[C@H](OC(=O)Cc2ccc3c(c2)OCO3)[C@@H](NC(=O)Cc2ccc(OC)cc2)c2cc(OCCCO)ccc2N1C(=O)Cc1ccc(OC)cc1	0.433	-0.449 (inactive)	0.531 (inactive)	-0.495 (inactive)	1.3	0.503 (inactive)	-0.0616	-0.102	0.194	-0.157	0.132	-0.0514	-0.178	-2.07 (inactive)	0.205	0.157	-0.141	0.0597	-0.141	0.177
C=C(CCCC)/C(=C/C[C@H](OC(=O)c1ccncc1)c1cccc(OCCO)c1)c1cnc2ccccc2c1	1.53	-0.664 (inactive)	-0.968 (inactive)	8.23 (active)	2.52	-0.268 (inactive)	-0.121	0.869	1.13	-0.065	1.15	-0.138	-0.303	0.223 (inactive)	0.853	0.783	0.463	1.28	0.483	1.6
COC(=O)[C@@]1(Cc2ccccc2)[C@H]2c3cc(C(=O)N(C)C)n(Cc4ccc(S(C)(=O)=O)cc4)c3C[C@H]2CN1C(=O)c1ccccc1	-0.541	0.407 (inactive)	0.279 (inactive)	0.654 (inactive)	3.51	-1.59 (inactive)	0.384	-0.415	1.11	0.211	0.308	1.1	1.22	0.376 (inactive)	0.648	0.0903	-0.366	-0.0624	-0.618	0.749
C=CC[C@]1(C(=O)NCC(O)CO)COC(c2ccc(OCCCO)cc2)=N1 (stereo not given in full)	-0.726	0.26 (inactive)	0.691 (inactive)	0.959 (inactive)	2.15	-0.363 (inactive)	0.479	-0.415	-1.35	0.0444	-0.329	0.787	1.05	0.2 (inactive)	-0.106	0.0993	-1.18	-0.865	-0.463	1.12
CC(C)C(O)C1C=CC2C(=O)NC(=O)C2N1Nc1ccccn1 (stereo not given)	0.522	1.02 (inactive)	1.68 (inactive)	0.56 (inactive)	1.92	-0.847 (inactive)	0.0894	-0.0878	0.301	-0.109	1.09	0.886	0.542	1.02 (inactive)	0.109	0.352	-0.216	0.401	-0.0362	1.4
C[C@@H]1ON(c2ccccc2)[C@H](c2ccccc2)[C@H]1C(=O)O	0.461	-0.452 (inactive)	0.252 (inactive)	-0.408 (inactive)	-0.0551	-0.108 (inactive)	-0.196	0.175	0.102	0.203	-0.344	-0.158	-0.269	0.221 (inactive)	0.777	0.362	-0.436	-0.213	0.796	-0.367
CC1CC/C=C\[C@H]2OC34C=CCN(Cc5ccccc5)C(=O)[C@H]3N(CCCCCCO)C(=O)[C@@H]4C2C(=O)O1 (stereo not given in full)	0.661	-0.617 (inactive)	-0.623 (inactive)	-0.482 (inactive)	2.31	0.246 (inactive)	-0.163	-1.78	-0.397	-0.0773	0.954	-0.0995	0.705	0.0368 (inactive)	-0.965	-0.587	-1.28	-1.01	-1.49	0.0203
COc1cc(C(O)C2C=CC3C(=O)N(c4ccccc4)C(=O)C3N2Nc2ccccc2F)cc(OC)c1OC (stereo not given)	1.54	0.785 (inactive)	0.578 (inactive)	1.32 (inactive)	3.58	-0.629 (inactive)	0.122	0.334	1.09	-0.027	1.41	0.521	0.55	0.392 (inactive)	1.35	1.34	-0.117	0.479	-0.0657	0.519
